The list is not random: actives were taken first. Their share in the collection is about 4.7%.
3CLpro inhibitor = SARS-CoV 3CLpro protease inhibition; recombinant SARS-CoV 3CLpro, quenched FRET peptide cleavage; actives 0.14% (n = 290,000); inhibition, % at 6 µM; in the data active = inhibition above about 12%
GDH-TPI counter-1 = inhibits GDH-TPI coupling enzymes, artifact for Mtb FBA screen; GDH-TPI coupled enzyme counterscreen, NADH absorbance; inhibition, % at 4.8 µM; actives 1.2% (n = 360,000); AID 588335;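 also: 0% = DMSO wells and 100% = wells lacking the enzyme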
CCHFV vOTU inh = blocks the CCHF virus ovarian tumor domain protease; CCHFV vOTU protease, Pep-AMC fluorescence; inhibition, % at 11.5 µM; actives 0.55% (n = 370,000); also: 0% = vehicle wells with enzyme and 100% = no enzyme wells
RecA intein inh = blocks M. tuberculosis RecA intein splicing; inhibition, % (no concentration beside the values); cell-free RecA intein splicing, fluorescence; P9WHJ3; actives 0.75% (n = 290,000); in the data active = inhibition above about 30%;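 also: 0% = vehicle wells and 100% = reference inhibitor control wells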
Mtb FBA inh = inhibits M. tuberculosis FBA enzyme; P9WQA3; purified M. tuberculosis FBA, fluorescence read-out; inhibition, % at 1 µM; actives 2.3% (n = 360,000); AID 588726; in the data active = inhibition above about 27%;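 also: 0% = vehicle and 100% = reference inhibitor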
Target sequence (P9WQA3 whole entry, looked up): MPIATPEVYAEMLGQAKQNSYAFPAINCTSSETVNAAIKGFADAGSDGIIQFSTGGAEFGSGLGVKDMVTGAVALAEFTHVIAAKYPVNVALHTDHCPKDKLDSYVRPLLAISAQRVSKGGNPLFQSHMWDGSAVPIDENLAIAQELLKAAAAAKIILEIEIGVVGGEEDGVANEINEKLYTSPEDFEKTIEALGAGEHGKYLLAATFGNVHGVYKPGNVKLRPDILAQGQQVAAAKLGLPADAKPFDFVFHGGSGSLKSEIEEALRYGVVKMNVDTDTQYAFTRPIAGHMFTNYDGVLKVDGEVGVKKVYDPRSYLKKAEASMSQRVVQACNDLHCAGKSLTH
VHR inh abs = DUSP3 (human) phosphatase inhibition | P51452 | actives 0.52% (n = 290,000) | recombinant VHR phosphatase, pNPP absorbance | inhibition, % at 13.3 µM | AID 1654; in the data active = inhibition above about 50%
Target sequence (P51452 whole entry, looked up): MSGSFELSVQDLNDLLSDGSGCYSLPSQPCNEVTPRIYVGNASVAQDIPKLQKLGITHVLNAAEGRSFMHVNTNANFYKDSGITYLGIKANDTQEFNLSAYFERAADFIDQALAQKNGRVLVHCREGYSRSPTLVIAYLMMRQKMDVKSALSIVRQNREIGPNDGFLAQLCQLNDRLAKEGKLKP
Mtb FBA confirm = confirmation of M. tuberculosis fructose-bisphosphate aldolase inhibitors. shares compounds with Mtb FBA inh. purified M. tuberculosis FBA, fluorescence read-out. inhibition, % at 1 µM. actives 78% (n = 5,600). AID 651616; in the data active = inhibition above about 27%;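 also: 0% = vehicle wells and 100% = reference inhibitor wells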
GDH-TPI counter-2 = inhibits GDH-TPI coupling enzymes, flagging Mtb FBA hits. GDH-TPI coupled enzyme counterscreen, fluorescence. AID 652141. inhibition, % at 1 µM. actives 81% (n = 5,600). shares compounds with Mtb FBA inh; in the data active = inhibition above about 10%
* = called active by the depositor; · = no result given; + = active, no number. Rule as the data show it, unless noted: active = inhibition above about 30%; inactive = the rest.

SMILES	3CLpro inhibitor	GDH-TPI counter-1	CCHFV vOTU inh	RecA intein inh	Mtb FBA inh	VHR inh abs	Mtb FBA confirm	GDH-TPI counter-2
O=C(/C=C/c1ccc(O)cc1)c1ccccc1	-1.1	18.1	-5.6	2.0	-4.1	4.3	·	·
CCCCS(=O)(=O)Nc1ccc(C)cn1	1.2	-1.1	-28.6	0.9	41.4*	-1.6	+	+
COc1cccc(C2=NCCc3cc4c(cc32)OCO4)c1OC	0.4	10.7	-2.0	-27.4	-0.8	30.1	·	·
COC(=O)c1c(C)[nH]c(C(=O)COc2ccc3ccc(=O)oc3c2)c1C	·	15.1	4.1	·	5.8	·	·	·
C=CCn1c(C)cc(C(=O)Cn2c(C(C)O)nc3ccccc32)c1C (stereo unspecified)	3.5	6.9	-2.8	3.9	73.6*	9.4	155.8*	118.8*
Nc1ccc2nc(-c3cccc(-c4nc5ccc(N)cc5[nH]4)c3)[nH]c2c1	-14.6	27.2	5.6	10.1	0.1	6.1	·	·
COc1cc2sc3cc(NCc4ccc(C)o4)ccc3c(=O)c2cc1OC	·	19.8	-15.9	·	32.8*	·	131.3*	125.8*
Cc1cc(OC(C)C(=O)NCc2ccncc2)c2c3c(c(=O)oc2c1)CCC3 (stereo unspecified)	-2.9	9.5	3.2	-0.3	63.9*	12.9	132.9*	92.6*
CN1CCc2c(sc3c2C(=O)NC(c2cccc(OC(=O)c4cccs4)c2)N3)C1 (stereo unspecified)	2.6	13.9	-4.6	-12.6	4.5	-5.4	·	·
Fc1cccc(-c2ncc(-c3ccccc3)o2)c1	·	4.4	-6.4	·	24.2	·	·	·
Cc1nnc(NC(=O)COc2ccc3c(C)cc(=O)oc3c2)s1	4.9	9.8	-23.7	1.5	40.2*	2.1	191.6*	144.4*
COC(=O)C/C(C)=N/Nc1ccc(S(=O)(=O)N2CCCC2)cc1[N+](=O)[O-]	5.2	-3.1	-3.5	-0.5	-4.6	17.6	·	·
CCOc1ccc(CCNC(=O)COC(=O)/C=C/c2cccc(OC)c2)cc1OCC	·	1.4	-3.9	0.0	4.8	·	·	·
Cc1ccc(-c2cc(C(=O)NCC(c3ccccc3)N(C)C)c3ccccc3n2)o1 (stereo unspecified)	·	18.4	-74.1	·	71.1*	·	54.0*	45.6*
Cc1cccnc1NC(=O)CCC(=O)c1cccs1	·	0.9	6.9	·	2.8	·	·	·
CC(C)(C)C(=O)Nc1ccc(C(=O)COC(=O)C2=COCCO2)cc1	·	6.0	4.8	·	0.0	·	·	·
O=[N+]([O-])c1ccccc1-c1ccc(C(=S)N2CCCCC2)o1	-14.1	20.0	9.8	13.4	2.4	16.2	·	·
Oc1ccc2ccccc2c1C=Nc1ccccc1-c1nc2ccccc2[nH]1	3.0	9.5	-175.1	-9.7	67.1*	14.5	61.6*	38.2*
O=C(NCCCN1CCOCC1)c1c(O)c2ccccc2[nH]c1=O	-1.6	-2.1	-4.9	4.9	-0.6	24.9	·	·
Cc1cc(=O)oc2cc(OCC(=O)NCc3ccccn3)ccc12	-3.4	6.0	-0.4	3.4	13.8	14.7	·	·
Cc1cc(C(=O)NNC(=O)C(C)(C)Oc2ccc(Cl)cc2)c(C)o1	·	6.0	-5.2	·	4.8	·	·	·
C/C(=N/NC(=O)CN1CCN(Cc2ccccc2Cl)CC1)c1cccc(O)c1	·	·	-3.5	·	·	·	·	·
COc1cccc2c3c(c(C)nc12)CC(C)O3 (stereo unspecified)	-1.7	4.3	-30.9	-1.7	39.6*	-0.2	106.3*	75.0*
CCCOc1ccc(/C=N/NC(=S)Nc2ccccc2[N+](=O)[O-])c(O)c1	9.0	·	11.0	0.6	·	-10.0	·	·
O=C(COC(=O)c1ccccc1NCCO)NNC(=O)c1cccs1	·	6.4	-119.6	-5.0	59.6*	·	+	+
SMILES	3CLpro inhibitor	GDH-TPI counter-1	CCHFV vOTU inh	RecA intein inh	Mtb FBA inh	VHR inh abs	Mtb FBA confirm	GDH-TPI counter-2
CCCCn1c(CCc2ccccc2)nc2cc3[nH]c(=O)c(C(C)C)nc3cc21	0.2	7.6	6.7	7.6	32.7*	20.5	61.3*	50.1*
COc1ccc2[nH]c3c(c2c1)CCNC3=O	·	1.8	-33.9	-1.8	87.6*	·	43.7*	35.5*
CC(=O)c1ccc(-c2ccc(C(=O)N(C)Cc3nc4ccccc4c(=O)[nH]3)o2)cc1	·	16.9	-86.0	·	88.7*	·	4.4	-4.4
Cc1ccc(-c2csc3nc4cc(C(=O)NC5CCC(O)CC5)ccc4c(=O)n23)cc1 (stereo unspecified)	·	5.7	2.4	-3.1	30.2*	7.2	0.1	-1.5
CCOC(=O)c1cc(-c2ccc(OC)cc2)nc2c1c(C)nn2CCC#N	0.9	31.4*	-20.6	6.8	31.3*	-1.7	76.3*	59.9*
C[C@H](CO)N1C[C@H](C)[C@@H](CN(C)S(C)(=O)=O)Oc2ccc(NC(=O)NC3CCCCC3)cc2C1=O	·	3.4	10.4	·	0.3	·	·	·
COc1ccc(C2CC(=O)C(C(c3ccc(O)cc3)C3C(=O)CC(c4ccc(OC)cc4)CC3=O)C(=O)C2)cc1 (stereo unspecified)	-5.3	·	·	2.5	·	0.0	·	·
O=C(NCc1ccc2c(c1)OCO2)c1nc(Cn2cc(Br)cn2)no1	-8.0	1.8	0.9	·	-3.1	2.2	·	·
O=C1N=C(N2CCN(c3ccccc3)CC2)S/C1=C/c1cccs1	0.5	25.8	16.2	7.2	33.8*	19.2	6.2	-7.7
COc1ccc(NC(=O)CCCNS(=O)(=O)c2ccc3[nH]c(=O)oc3c2)cc1OC	·	·	2.7	·	·	·	·	·
CC1CCCCN1S(=O)(=O)c1ccc(C(=O)Nc2ccccc2-c2nc3ccccc3[nH]2)cc1 (stereo unspecified)	-7.0	16.1	-8.9	-1.8	0.0	22.7	·	·
CCCc1cc(=O)oc2cc(C)cc(OCC(=O)NCc3ccccn3)c12	-8.5	5.6	-17.6	-1.3	54.8*	34.4	28.5*	32.3*
CCc1nnc(SCC(=O)Nc2ccc(F)cc2)o1	0.9	-0.7	-8.0	23.1	0.7	6.2	·	·
CCCc1c2ccccc2nc2ccccc12	-0.9	8.1	-66.7	-12.4	50.0*	30.1	38.4*	33.6*
COC(=O)Cc1c[nH]c2cccc(OCC(O)CN(Cc3ccc([N+](=O)[O-])cc3)C(C)(C)C)c12 (stereo unspecified)	4.9	0.0	-8.6	3.8	-1.1	13.9	·	·
COc1ccccc1CCNC(=O)Cn1ccc2cc(S(=O)(=O)N3CCC(C)CC3)ccc21	8.2	-12.2	0.0	1.1	-4.9	-23.7	·	·
S=c1[nH]c(-c2ccccc2)cn1/N=C/c1ccc(Br)cc1	0.3	1.3	4.8	5.4	32.5*	17.9	170.2*	126.2*
